From PubChem BioAssay (NCI) come the findings set out here.

Compounds without any hit were thinned out: in the full panel of roughly 83,000, 20% have a hit.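 Single-dose data. Exposure time 48 hours. Values below 10 considered active.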 The source made the active and inactive calls.

For this test, the system named is PC-3 prostate. The test can be described thus: NCI-60 one-dose screen, 48 h (100 = growth as untreated, 0 = no growth, -100 = all killed). To be noted: 10 µM unless noted.
As to `N#Cc1c(-c2ccccc2Cl)cc(-c2c[nH]c3ccccc23)[nH]c1=O`, the growth is 72.8% (inactive).

For `CN1CCN(/C(=N\c2sc(-c3ccccc3)nc2-c2ccccc2)c2ccccc2)CC1`, the growth was 56.8% (inactive).

`COc1ccc(-c2cc(C(=O)NCc3ccccc3)nn2-c2ccc(S(C)(=O)=O)cc2)cc1OC`: the growth was 110% (inactive).

Consider `O=C(COc1ccc(NC(=O)Nc2ccc(Cl)c(Cl)c2)cc1)N=Nc1c(O)[nH]c2ccc(Cl)cc12`, for which the growth was -2.39% (active).

`C=C1CC[C@@H]2[C@]3(C)COC(c4cn(-c5ccccc5)nc4-c4ccccc4)O[C@@H]3CC[C@@]2(C)[C@@H]1C/C=C1/C(=O)OC[C@H]1O` (stereo partly drawn): the growth was -26.8% (active).

As for `CC(=O)Nc1cccc(-c2nc3cc(-c4ccc(O)cc4)ccc3n2C)c1`, the growth was 47.9% (inactive).

As to `O=C(/C=C/c1ccc(-c2ccccc2)cc1)c1nc2ccccc2n1Cc1ccc(F)cc1`, the growth is 47.6% (inactive).

For the compound `Cc1cc2nc3c4ccccc4n(CCNCCN(C)C)c3nc2cc1C`, the growth was 18.2% (inactive).

In the case of `c1ccc(-c2csc(Nc3cccc(Nc4nc(-c5ccccc5)cs4)c3)n2)cc1`, the growth was 32.1% (inactive).

Turning to `O=C(N/N=C/c1ccc(-c2ccc(O)cc2)s1)c1[nH]c2ccc(Br)cc2c1-c1ccccc1`, the growth was 7.47% (active).

As to `COCOc1cc2c(=O)c(C)c(C(=O)N[C@@H](Cc3ccccc3)C(O)C(=O)NCc3ccccc3)oc2cc1OC` (stereo partly drawn), the growth is 73.4% (inactive).

As to `COc1cc2oc(-c3cccc(C(=O)Nc4ccc(Cl)cc4)c3)cc(=O)c2c(OCCNC(=O)[C@@H](N)CCC(=O)O)c1OC`, the growth is 79% (inactive).

As to `Cn1cc(-c2nc(N)nnc2-c2c[nH]c3ccc(Br)cc23)c2cccnc21`, the growth was 59.9% (inactive).

For the compound `O=C1c2c(c3c4cc(F)ccc4oc3c3[nH]c4ccc(Br)cc4c23)C(=O)N1O`, the growth was 20.2% (inactive).

For `CCCCNC(=S)Nc1ccc(OCc2nc3ccccc3[nH]2)cc1`, the growth is 58.2% (inactive).

On to `COc1cc(-c2ccc(/C=N/NC(=O)c3[nH]c4ccc(Br)cc4c3-c3ccccc3)s2)cc(OC)c1OC`, for which the growth is 76.5% (inactive).

For the compound `C=C1CC[C@@H]2[C@]3(C)COC(c4cn[nH]c4-c4ccc(C)cc4)O[C@@H]3CC[C@@]2(C)[C@@H]1C/C=C1/C(=O)OCC1O` (stereo partly drawn), the growth is 37.6% (inactive).

For the compound `COc1cc2c(c(OC)c1OC)C(=O)CC(c1cccc(NC(=O)c3cc(N)ccc3Cl)c1)O2` (stereo not drawn), the growth is 47.3% (inactive).

For the compound `COc1cc2c(c(OC)c1OC)C(=O)CC(c1cccc(NC(=O)c3cccc(NC(=O)[C@H](C)NC(=O)OC(C)(C)C)c3)c1)O2` (stereo partly drawn), the growth is 45.6% (inactive).

Turning to `C=C1CCC2C3(C)COC(c4cc(F)cc(F)c4)OC3CCC2(C)C1CC(O)C1=CCOC1=O` (stereo not drawn), the growth is 25.8% (inactive).

On to `O=C(/C=C/c1ccc(O)c(O)c1)NC1CCOC1O` (stereo not drawn), for which the growth is 95.4% (inactive).

Turning to `C/C(=N\N=C1/C(=O)Nc2ccc(Cl)cc21)c1ccc2c(c1)Nc1ccccc1S2`, the growth was -5.59% (active).

As for `CC(C)CCNC(=O)N/C(N)=N/c1nc2ccccc2s1`, the growth was 62.6% (inactive).

Regarding `OCNc1ccc(-n2cnc3cc(-c4ccc(O)cc4)ccc32)cc1C(F)(F)F`, the growth is 45.6% (inactive).

Regarding `C=C1CCC2C3(C)COC(c4ccc(F)cc4)OC3CCC2(C)C1C/C=C1/C(=O)OCC1O` (stereo not drawn), the growth was -43.6% (active).

On to `O=c1[nH]n(C(=S)N/N=C/c2ccccc2Cl)c(=O)c2ccccc12`, for which the growth was 22.6% (inactive).

Regarding `N#Cc1c(-c2cccc(Cl)c2Cl)cc(-c2ccc3ccccc3c2)[nH]c1=O`, the growth is 44.4% (inactive).

In the case of `Clc1cccc(Cl)c1/C=C/c1cc(/C=C/c2ccc(Br)cc2)c2ccccc2n1`, the growth is 96.2% (inactive).

As for `CC(C)c1ccc2c(N)c(C(=O)Nc3ccc(C(F)(F)F)cn3)sc2n1`, the growth was 44.7% (inactive).

For the compound `CCN(CC)C(=O)N/C(N)=N/c1nc2ccccc2s1`, the growth was 54.9% (inactive).

With `O=C(COc1ccc(NC(=O)Nc2ccc(Cl)c(Cl)c2)cc1)N=Nc1c(O)[nH]c2ccc([N+](=O)[O-])cc12`, the growth is 71.6% (inactive).

In the case of `Cc1cc2c(cc1Cl)C(=O)/C(=C/c1ccc(F)cc1)O2`, the growth is 91.1% (inactive).

For the compound `CCCCOc1ccc(NC(=O)c2sc3nc(C)ccc3c2N)cc1`, the growth is 36.8% (inactive).

In the case of `O=C1Nc2cc(Cl)ccc2/C1=C/c1cccc(OCc2ccccn2)c1`, the growth was 20.1% (inactive).

Regarding `NS(=O)(=O)c1ccc(N=Nc2c(O)n(CC(=O)Nc3ccccc3Cl)c3ccccc23)cc1`, the growth is 26.1% (inactive).

Take `O=C(Nc1cccc(-n2cnc3cc(-c4ccc(O)cc4)ccc32)c1)C1CC1`: the growth is 47% (inactive).

On to `C=C1CC[C@@H]2[C@]3(C)COC(c4cn[nH]c4-c4ccc(OC)cc4)O[C@@H]3CC[C@@]2(C)[C@@H]1C/C=C1/C(=O)OCC1O` (stereo partly drawn), for which the growth was 39.3% (inactive).

Regarding `CC(=O)Nc1ccc(-c2cn(-c3cccc(C(=O)Nc4ccc(N5CCN(C)CC5)cc4)c3)nn2)cn1`, the growth was 72.2% (inactive).
